In PubChem BioAssay (NCI):
The panel holds about 83,000 compounds, 20% with a hit somewhere; the sample as a whole holds those more often.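 Cells were grown in 96-well plates and exposed to the test compound at a single concentration for 48 hours; results are reported as percent growth, with values below 10 considered active.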 Calls of active or inactive are those of the source.

Experiments:
Experiment in all cases: NCI-60 one-dose screen, 48 h (100 = growth as untreated, 0 = no growth, -100 = all killed)
Details in all cases: 10 µM unless noted
RPMI-8226 leukemia = test system: RPMI-8226 leukemia
OVCAR-8 ovarian = test system: OVCAR-8 ovarian
OVCAR-5 ovarian = test system: OVCAR-5 ovarian
OVCAR-4 ovarian = test system: OVCAR-4 ovarian
SK-OV-3 ovarian = test system: SK-OV-3 ovarian
IGROV1 ovarian = test system: IGROV1 ovarian
OVCAR-3 ovarian = test system: OVCAR-3 ovarian
HS 578T breast = test system: HS 578T breast
NCI/ADR-RES ovarian = test system: NCI/ADR-RES ovarian
T-47D breast = test system: T-47D breast

Measured: growth

CCC1=C(c2ccc(OC)cc2)C(C)Oc2cc(OC(C)=O)ccc21 (stereo not given)
inactive: RPMI-8226 leukemia 75.6% | OVCAR-8 ovarian 68.8% | OVCAR-5 ovarian 128% | OVCAR-4 ovarian 72.4% | SK-OV-3 ovarian 80.6% | IGROV1 ovarian 104% | OVCAR-3 ovarian 86.9% | HS 578T breast 83.5% | NCI/ADR-RES ovarian 75.6% | T-47D breast 65.4%

Cc1cc(C)c2c(c1)N1OC(C2)C[C@H]1/C=C/c1ccccc1 (stereo not given in full)
inactive: RPMI-8226 leukemia 94.9% | OVCAR-8 ovarian 102% | OVCAR-5 ovarian 99% | OVCAR-4 ovarian 81.8% | SK-OV-3 ovarian 116% | IGROV1 ovarian 82.3% | OVCAR-3 ovarian 116% | HS 578T breast 122% | NCI/ADR-RES ovarian 95.9% | T-47D breast 93.6%

CC[N+](CC)(CCOCCOCC[N+](CC)(CC)Cc1ccc([N+](=O)[O-])cc1)Cc1ccc([N+](=O)[O-])cc1
inactive: RPMI-8226 leukemia 96.6% | OVCAR-8 ovarian 103% | OVCAR-5 ovarian 98.8% | OVCAR-4 ovarian 106% | SK-OV-3 ovarian 112% | IGROV1 ovarian 125% | OVCAR-3 ovarian 116% | HS 578T breast 133% | NCI/ADR-RES ovarian 98.9% | T-47D breast 95.3%

Nc1ccc2c(c1)/C(=N/O)c1cc([N+](=O)[O-])ccc1-2
inactive: RPMI-8226 leukemia 58.9% | OVCAR-8 ovarian 87% | OVCAR-5 ovarian 102% | OVCAR-4 ovarian 84% | SK-OV-3 ovarian 81.6% | IGROV1 ovarian 57% | OVCAR-3 ovarian 63.8% | HS 578T breast 77.2% | NCI/ADR-RES ovarian 109% | T-47D breast 93%

Cc1c(C(N)=O)sc2ncn(CC(=O)Nc3ccc(Cl)cc3)c(=O)c12
inactive: RPMI-8226 leukemia 101% | OVCAR-8 ovarian 105% | OVCAR-5 ovarian 85.5% | OVCAR-4 ovarian 110% | SK-OV-3 ovarian 106% | IGROV1 ovarian 533% | OVCAR-3 ovarian 122% | HS 578T breast 139% | NCI/ADR-RES ovarian 102% | T-47D breast 102%

CN1C(=O)C(=Cc2cn(Cc3ccccc3)c3ccc(Br)cc23)C(=O)N(C)C1=O
inactive: RPMI-8226 leukemia 92.6% | OVCAR-8 ovarian 97.9% | OVCAR-5 ovarian 14% | OVCAR-4 ovarian 107% | SK-OV-3 ovarian 90.4% | IGROV1 ovarian 97.3% | OVCAR-3 ovarian 103% | HS 578T breast 113% | NCI/ADR-RES ovarian 96.9% | T-47D breast 83.7%

O=c1ccn(C2CCCO2)c(=O)[nH]1 (stereo not given)
inactive: RPMI-8226 leukemia 108% | OVCAR-8 ovarian 102% | OVCAR-5 ovarian 111% | OVCAR-4 ovarian 119% | SK-OV-3 ovarian 112% | IGROV1 ovarian 114% | OVCAR-3 ovarian 115% | HS 578T breast 112% | NCI/ADR-RES ovarian 110% | T-47D breast 105%

Cc1c(N(C)CS(=O)(=O)O)c(=O)n(-c2ccccc2)n1C
inactive: RPMI-8226 leukemia 99.2% | OVCAR-8 ovarian 109% | OVCAR-5 ovarian 106% | OVCAR-4 ovarian 116% | SK-OV-3 ovarian 104% | IGROV1 ovarian 103% | OVCAR-3 ovarian 118% | HS 578T breast 125% | NCI/ADR-RES ovarian 109% | T-47D breast 107%

CC(C)[O-].CC(C)[O-].CN(CCN(C)Cc1cc(F)cc(F)c1[O-])Cc1cc(F)cc(F)c1[O-].[Ti+4]
inactive: RPMI-8226 leukemia 32.9% | OVCAR-8 ovarian 10.6% | OVCAR-5 ovarian 12.4% | OVCAR-4 ovarian 14% | SK-OV-3 ovarian 16.4% | NCI/ADR-RES ovarian 11.2%
active: IGROV1 ovarian -42.2% | OVCAR-3 ovarian 4.78% | HS 578T breast -16% | T-47D breast 9.18%

CCOC(=O)C1=C(C)N2C(=NC3=C(CCC/C3=C\c3ccc(Cl)cc3)C2c2ccc(Cl)cc2)S1 (stereo not given)
active: RPMI-8226 leukemia -19.1% | OVCAR-3 ovarian -29.2%
inactive: OVCAR-8 ovarian 23% | OVCAR-5 ovarian 78.1% | OVCAR-4 ovarian 48.3% | SK-OV-3 ovarian 47% | IGROV1 ovarian 12.8% | HS 578T breast 51.7% | NCI/ADR-RES ovarian 39.4% | T-47D breast 25.3%

COC(=O)[C@]12CC[C@@H](C)[C@H](C)[C@@H]1C1=CC[C@@H]3[C@@]4(C)C[C@@H](OC(=O)c5ccco5)[C@H](O)[C@@](C)(CO)[C@@H]4[C@H](O)C[C@@]3(C)[C@]1(C)CC2
active: RPMI-8226 leukemia -64.7% | OVCAR-8 ovarian -76.1% | OVCAR-5 ovarian -85.3% | OVCAR-4 ovarian -67.9% | SK-OV-3 ovarian -97.2% | IGROV1 ovarian -65% | OVCAR-3 ovarian -93.8% | HS 578T breast -39.9% | NCI/ADR-RES ovarian -80.6% | T-47D breast -68.3%

CC(=O)c1ccc2c3c(n(C)c2c1)CCCC3
inactive: RPMI-8226 leukemia 90.2% | OVCAR-8 ovarian 106% | OVCAR-5 ovarian 91.7% | OVCAR-4 ovarian 106% | SK-OV-3 ovarian 110% | IGROV1 ovarian 104% | OVCAR-3 ovarian 111% | HS 578T breast 141% | NCI/ADR-RES ovarian 96.9% | T-47D breast 109%

CSC1=Nc2c(c(C)c(-c3ccccc3)n2CCCN2CCCCC2)C2=NC(=O)C[C@H](C)N12
inactive: OVCAR-8 ovarian 44.6% | OVCAR-5 ovarian 83.1% | OVCAR-4 ovarian 43.6% | SK-OV-3 ovarian 26.9% | IGROV1 ovarian 22.6% | OVCAR-3 ovarian 24.5% | HS 578T breast 11% | NCI/ADR-RES ovarian 82.4%
active: RPMI-8226 leukemia -51.1% | T-47D breast -2.25%

Cn1c(=O)c2c(nc(Br)n2CCC(=O)Nc2ccc(F)cc2)n(C)c1=O
inactive: RPMI-8226 leukemia 101% | OVCAR-8 ovarian 100% | OVCAR-5 ovarian 94.7% | OVCAR-4 ovarian 114% | SK-OV-3 ovarian 83.6% | IGROV1 ovarian 107% | OVCAR-3 ovarian 125% | HS 578T breast 102% | NCI/ADR-RES ovarian 101% | T-47D breast 97.3%
